Screening data as filed in PubChem BioAssay.
Most compounds without a hit are left out; they make up all but 2.6% or so of the library.
PRMT1 FP inh – PRMT1 methyltransferase inhibitors, primary screen, biochemical, fluorescence polarization | Protein arginine N-methyltransferase 1 (Homo sapiens), Q99873 | recombinant PRMT1, activity-based probe fluorescence polarization | inhibition, % at 2.79 µM | actives 1.3% (n = 370,000);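 active means inhibition above about 21% made by adding two undisclosed values, limit read from the data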
Target sequence (Q99873 whole entry, looked up): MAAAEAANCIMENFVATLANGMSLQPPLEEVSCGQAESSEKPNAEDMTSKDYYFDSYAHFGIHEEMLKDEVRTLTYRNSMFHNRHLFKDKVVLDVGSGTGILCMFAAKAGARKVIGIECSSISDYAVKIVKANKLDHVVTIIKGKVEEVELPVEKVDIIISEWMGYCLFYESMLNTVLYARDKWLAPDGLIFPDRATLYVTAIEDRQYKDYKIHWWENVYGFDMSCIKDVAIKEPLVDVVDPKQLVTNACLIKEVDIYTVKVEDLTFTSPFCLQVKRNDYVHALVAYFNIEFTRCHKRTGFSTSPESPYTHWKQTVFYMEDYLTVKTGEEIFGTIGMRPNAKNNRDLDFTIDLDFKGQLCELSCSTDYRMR
NOD2 RIPK2 PPI – NOD2-RIPK2 binding disruptors in cells, primary screen, fluorescence, CHO cells, BLA complementation; Receptor-interacting serine/threonine-protein kinase 2 (Homo sapiens), O43353; CCF4 ratio; inhibition, % at 4.98 µM; actives 0.38% (n = 360,000); in the data active means inhibition above about 21%;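 further: 0% = vehicle only and 100% = reference blocker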
TLR4 MyD88 comp – inhibitors of TLR4-MyD88 association in cells, primary screen, cell-based, HeLa CL3-4, BLA complementation, FRET ratio; HeLa CL3-4 TLR4/MyD88 BLA complementation; actives 0.18% (n = 200,000); inhibition, % at 8.4 µM; Toll-like receptor 4 (Homo sapiens) + Myeloid differentiation primary response protein …; in the data active means inhibition above about 25%;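 further: 0% = vehicle and 100% = reference inhibitor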
ABHD5 PLIN5 PPI – ABHD5-PLIN5 interaction inhibitors, primary screen, cell lysate, split luciferase complementation, luminescence; actives 0.78% (n = 360,000); inhibition, % at 4 µM; Perilipin-5 (Homo sapiens) + 1-acylglycerol-3-phosphate O-acyltransferase ABHD5 (Homo …; Split G. princeps luciferase complementation, 4 h;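 active means inhibition above the mean inhibition across every tested compound plus 3 SD, cut at about 22% in these data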;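 further: 0% = DMSO only wells and the 100% control is not disclosed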
TLR9-MyD88 block – inhibitors of TLR9-MyD88 association in cells, primary screen, cell-based, CHO, BLA complementation, fluorescence. AID 504734, 2011. CCF4 FRET ratio. inhibition, % at 4.98 µM. Toll-like receptor 9 (Homo sapiens) + Myeloid differentiation primary response protein …. actives 0.21% (n = 340,000);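 active means inhibition above the mean over all tested compounds plus 3 SD, cut at about 21% in these data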;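 further: 0% = DMSO only wells and 100% = clavulanate BLA inhibitor control wells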
Exocytosis inh – LAMP-1 surface exposure blockers, TALL-104 cells – cell-based, flow cytometry, MLPCN library, primary screen | actives 0.66% (n = 360,000) | inhibition, % at 10 µM | TALL-104 LAMP-1 surface exposure; cells stimulated with thapsigargin and PMA;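 active means inhibition above about 55%, limit read from the data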
Starred values were filed as active, the others as inactive; u = inconclusive; x = no result given.

SMILES | PRMT1 FP inh | NOD2 RIPK2 PPI | TLR4 MyD88 comp | ABHD5 PLIN5 PPI | TLR9-MyD88 block | Exocytosis inh
COc1ccc(CC(=O)Nc2sc3c(c2C(N)=O)CCCC3)cc1 | -3 | 0 | x | -2 | 8 | -17
CCCC(=O)N1CCC(Cc2ccccc2)CC1 | 6 | -5 | x | 5 | -2 | u
COC(=O)C1=C(C)Nc2ccc(C)cc2S1 | 24* | -15 | 6 | -16 | -20 | 0
CCN(C(=O)C1CCCN(c2nnc(-n3cccc3)s2)C1)c1ccccc1C (configuration not stated) | -5 | x | x | x | x | x
CC(C)c1ccc(/C=C/c2[nH]c(=O)[nH]c(=O)c2[N+](=O)[O-])cc1 | 9 | -5 | x | 22* | -13 | -2
O=C1CC(=O)NC(SCC(=O)Nc2ccccc2[N+](=O)[O-])=N1 | 28* | 3 | x | -1 | 6 | -8
O=C(CNS(=O)(=O)c1ccccc1)N1CCN(c2ccccn2)CC1 | -2 | x | x | x | x | x
Cc1cc(N/C(=C\C(=O)c2ccccc2)c2ccccc2)ccc1Br | -4 | x | x | x | x | x
CCN(CC(=O)NCc1cccs1)C(=O)c1ccc(-c2ccc(F)cc2)o1 | 24* | 7 | x | 19 | -4 | -5
C=CCC[C@H](Cc1ccc(F)cc1)C(=O)OC[C@H](Cc1c[nH]c2ccccc12)NC(=O)[C@H](CC=C)CC(=O)N(CCO)Cc1ccccc1 | 0 | -11 | x | -13 | 4 | 59*
C=CCn1c(SCC(=O)NCCCC)nc2scc(-c3ccco3)c2c1=O | 5 | -1 | -7 | 40* | 3 | 3
CCOC(=O)C(=N/O)/C(C)=N/NC(=O)C(=O)Nc1cc(Cl)ccc1Cl | -2 | 2 | x | -6 | 5 | 78*
CN(C)c1ccc(NC(=O)C[n+]2ccccc2)cc1 | -1 | 1 | x | 1 | 4 | 56*
CC(C)N1CCc2c(sc(NC(=S)NC(=O)c3ccccc3)c2C#N)C1 | 28* | 8 | 8 | -2 | 8 | 4
COc1ccc(NC(=O)CSc2nnc(-c3ccccc3C)n2N)cc1OC | 1 | 2 | -2 | 0 | 9 | 0
Cc1ccc(N2C(=O)c3ccccc3C2C(=O)c2ccc(O)cc2O)cc1 (configuration not stated) | 24* | -8 | -2 | -5 | 4 | 11
C[C@H]1COc2cc(Br)ccc2S(=O)(=O)N1Cc1cn(Cc2ccc(F)cc2)nn1 | 0 | x | x | x | x | x
O=C(O)C1OC(Oc2cc3oc(-c4ccccc4)cc(=O)c3c(O)c2O)C(O)C(O)C1O (configuration not stated) | 28* | -5 | -6 | -10 | -10 | -4
Cc1cnc(CNC(=O)c2ccc3nc([C@@H]4O[C@H](CO)[C@H](O)[C@H](O)[C@H]4O)[nH]c3c2)cn1 | -3 | -12 | x | -4 | x | 13
COc1ccc(C)cc1NC(=O)c1c([N+](=O)[O-])cnn1C | -3 | -12 | x | 3 | 9 | 7
O=C1c2ccccc2C(=O)N1Nc1ccccc1 | -1 | 0 | 6 | 0 | 3 | 1
COc1ccc(/C=C2\SC(c3ccc(C)cc3)=NC2=O)cc1OC | 19 | -11 | 5 | -13 | -53 | 2
c1cc(N2CCOCC2)ccc1-c1ccc2nncn2c1 | 3 | 12 | x | -5 | x | -7
NC(=O)c1c(NC(NC(=O)c2ccco2)C(=O)c2ccc(Cl)cc2)sc2c1CCCC2 (configuration not stated) | 24* | -8 | -6 | -21 | 10 | -2
CN1C(=O)/C(=N/OC(=O)c2ccccc2)c2ccccc21 | -2 | 3 | 0 | 12 | -2 | 87*
SMILES | PRMT1 FP inh | NOD2 RIPK2 PPI | TLR4 MyD88 comp | ABHD5 PLIN5 PPI | TLR9-MyD88 block | Exocytosis inh
NC(=O)c1ncn([C@@H]2O[C@H](C(=O)Nc3ccc(Oc4ccccc4)nc3)[C@@H](O)[C@H]2O)n1 | 5 | x | x | x | x | x
COC(=O)[C@]12C[C@H](CC(=O)NCCC(C)C)C(=O)N(Cc3ccc(Cl)cc3Cl)C1=C[C@H](COCc1ccccc1)O[C@@H]2C | -5 | x | x | x | x | x
O=c1oc2c(CN3CCCCC3)c(O)ccc2cc1-c1nc2ccccc2[nH]1 | 16 | 0 | x | 3 | 5 | -3
COc1ccc(C(=O)C2CCCN(C(=O)c3cccs3)C2)cc1F (configuration not stated) | -5 | -7 | -14 | 9 | 7 | 0
COc1cc2c(cc1NC(=O)CN1C(=O)NC3(CCc4ccccc43)C1=O)oc1ccccc12 (configuration not stated) | -2 | -1 | 7 | 35* | 11 | 5
CCOC(=O)C1=C(C(=O)OCC)C2N(Cc3ccc(Br)cc3)c3ccccc3[C@@]23C[C@@H](C(=O)OC)N(S(=O)(=O)c2ccc(C(F)(F)F)cc2)C3=N1 (some centres not stated) | -5 | x | x | x | x | x
CC1(C)Cc2c(c(=S)nc(-c3ccccc3)n2CCOCCO)CO1 | 22* | -2 | -9 | -4 | 0 | -1
CN(C)CCN(C(=O)c1ccc2ccccc2c1)c1nc2ccc(F)cc2s1 | x | -7 | x | 3 | -2 | -4
Cc1nc(N)[nH]c(=O)c1CCCNc1ccc([N+](=O)[O-])cc1 | -4 | -1 | x | -3 | -8 | -4
Cc1ccc(CNC(=O)Cn2cnc(S(=O)(=O)N3CCC(C)CC3)c2)o1 | 8 | 3 | x | 22* | -1 | 0
COc1cc(OC)c(OC)cc1/C=C/c1cc(C(=O)O)c2ccccc2n1 | 3 | 6 | 10 | 4 | 9 | -3
CCNC(=S)Nc1ccc2c(c1)oc1ccccc12 | -4 | -5 | x | -6 | 1 | 59*
Cc1cccn2c(=O)c(/C=C(\C#N)C(=O)NC3CCS(=O)(=O)C3)c(Oc3ccc(F)cc3)nc12 (configuration not stated) | 1 | -7 | x | 4 | -2 | 74*
CCOC(=O)[C@]12CCCC=C1N(CCCOC)C(=O)[C@@H]2CC(=O)NCC12CC3CC(CC(C3)C1)C2 | -4 | x | x | x | x | x
COc1ccc(CN2CCNC(=O)C2CC(=O)N(C)CC2CCOCC2)cc1C (configuration not stated) | -1 | -3 | x | 2 | 3 | 24
O=C(Nc1nc2c(F)cc(F)cc2s1)C1CC1 | 4 | -14 | x | 2 | 5 | 0
O=C(CSC1=NCCS1)Nc1ccnc2ccccc12 | 23* | -3 | 2 | -11 | -9 | 2
O=c1cc(O)c2ccc(O)cc2o1 | 2 | 7 | -8 | 9 | -8 | 3
COc1cccc(C(=O)C(C#N)=C(SC)SC)c1 | 3 | -5 | x | 8 | -5 | 70*
